Our source for the growth inhibition values is PubChem BioAssay (NCI).

Test [1] in a line: NCI Yeast Anticancer Drug Screen. Data for the rad50 strain (AID 155).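 Note: 0% = growth of vehicle-only cultures of the same strain.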 Particulars: S. cerevisiae rad50 strain growth inhibition; at 50.0 µM; active compounds read high. The gist of the method:
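Inhibition values express reduced yeast growth in compound-treated cultures relative to vehicle-treated controls.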

A short description of test [2]: NCI Yeast Anticancer Drug Screen. Data for the mec2-1 strain (AID 157). Particulars: S. cerevisiae mec2-1 strain, at 50.0 µM, active compounds read high. The gist of the method:
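Growth inhibition is read against vehicle-treated controls after compound exposure of the mec2-1 yeast strain, which is defective in DNA damage repair or cell cycle control.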

A short description of test [3]: NCI Yeast Anticancer Drug Screen. Data for the sgs1 mgt1 strain (AID 161).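 Note: 0% = growth of cultures given vehicle only.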 The following applies: S. cerevisiae sgs1 mgt1 strain, at 50.0 µM, active compounds read high. In outline:
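Yeast cells carrying a defined DNA-repair defect were exposed to test compounds. Growth inhibition was measured relative to vehicle-treated controls.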

Test [4] in a line: NCI Yeast Anticancer Drug Screen. Data for the cln2 rad14 strain (AID 165).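 Note: 0% = growth equal to vehicle treated cultures.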 Particulars: S. cerevisiae cln2 rad14 strain, at 50.0 µM, active compounds read high. The gist of the method:
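Growth inhibition, relative to vehicle-treated controls, is the read-out. The test organism is a yeast strain with defined genetic alterations, cln2 rad14.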

Test [5] can be described thus: NCI Yeast Anticancer Drug Screen. Data for the bub3 strain (AID 167). Particulars: S. cerevisiae bub3 mutant strain, at 50.0 µM, active compounds read high. In outline:
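Steps: expose the mutant yeast strain to compound; grow alongside vehicle-treated cultures; measure growth; express inhibition against the vehicle cultures.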

Test [6] in a line: NCI Yeast Anticancer Drug Screen. Data for the mlh1 rad18 strain (AID 175). Particulars: S. cerevisiae mlh1 rad18 strain growth inhibition; at 50.0 µM; active compounds read high. In outline: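 Cells of a genetically altered yeast strain, deficient in DNA damage repair, were treated with compound. Their growth was then compared with that of vehicle-treated cultures to give inhibition.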

This is part of a sample that, as a whole, favours compounds with a hit. Of some 79,000 tested, about 15% had one in any assay. Values without a mark were called inactive. Activity calls are given as the source filed them. Cut-off read from the data, not from the text of the source: active = growth inhibition above about 70%; inactive = the rest. Where a SMILES comes first, the peptide text is derived from it. [ ]: non-standard residue; d: D form. The star is where a group is joined. ξ: configuration not given here. Bz = O=C(c1ccccc1)*; Bn = c1ccc(C*)cc1; ξC = NC(CS)C(=O)O

Consider `CC(C)n1c(=S)[nH]c2c(=O)[nH]c(=O)[nH]c21`, for which the growth inhibition was -30.9% in test [1]; -22.4% in test [2]; 0.05% in test [3]; -53.2% in test [4]; 10.8% in test [5]; -17.4% in test [6].
With `O=CC1(CCc2ccccc2)NC(=O)NC1=O` (stereo not drawn), the growth inhibition in test [1] was 5.3%; in test [2] it was 11.2%; in test [3], 2.55%; in test [4], -18.9%; in test [5] it was -0.4%; in test [6] it was 1.25%.
Take `COc1cc(\C=N/N=C/C=C/c2ccccc2)cc(OC)c1OC`: the growth inhibition is 0.55% in test [1]; 42.3% in test [2]; 7.95% in test [3]; -10.7% in test [4]; 38.4% in test [5]; 15.5% in test [6].
Regarding `O=C(CNC(=O)c1ccccc1)NC(CSCc1ccccc1)C(=O)O` (stereo not drawn) (Bz-Gly-[ξC](Bn)-OH), the growth inhibition in test [1] was -12.4%; in test [2], 5.55%; in test [3], -28.8%; in test [4], -19.1%; in test [5], -34.2%; in test [6] it was -1.3%.
Take `O=C(CNC(=O)C(CSC(c1ccccc1)(c1ccccc1)c1ccccc1)NC(=O)OCc1ccccc1)OCc1ccccc1[N+](=O)[O-]` (stereo not drawn): the growth inhibition was 4.9% in test [1]; 8.85% in test [2]; -4.15% in test [3]; -7.95% in test [4]; -7.05% in test [5]; 20.1% in test [6].
For `CC1=CC(N)C2CC1C2(C)C` (stereo not drawn), the growth inhibition in test [1] is -9.3%; in test [2] it was -17.1%; in test [3], -29.1%; in test [4], -37.6%; in test [5] it was -2.2%; in test [6] it was -1.65%.
Turning to `NC(=O)c1ccccc1OC(=O)Nc1ccccc1`, the growth inhibition in test [1] is 16.6%; in test [2], 7.5%; in test [3], 5.1%; in test [4], 17.2%; in test [5], 22.1%; in test [6] it was 10.8%.
In the case of `C(=C\c1ccccc1)/Cn1nc(-c2ccccc2)nc1-c1cnccn1`, the growth inhibition in test [1] is -33.1%; in test [2], -24%; in test [3] it was -47%; in test [4] it was 10.2%; in test [5], -39.4%; in test [6], -29.1%.
With `Cn1c(=O)cc(NC2OC(CO)C(O)C(O)C2O)[nH]c1=O` (stereo not drawn), the growth inhibition in test [1] is 2.1%; in test [2], -3.3%; in test [3], 24.8%; in test [4], -5.3%; in test [5] it was 0.75%; in test [6], 11.5%.
With `CCN(CC)C(=S)N=N/C(C)=C1/C=CC=CN1O`, the growth inhibition is 1.4% in test [1]; 0.4% in test [2]; 14.6% in test [3]; 13.6% in test [4]; 16.2% in test [5]; 74% (active) in test [6].
As to `CC(=O)[C@@]1(c2ccccc2)N(C(=O)c2ccccc2)[C@@]1(C)C(=O)c1ccccc1`, the growth inhibition in test [1] is 22.1%; in test [2] it was 2.25%; in test [3], 14.4%; in test [4] it was 53.1%; in test [5] it was 3.85%; in test [6] it was -0.75%.
In the case of `CC(C(O)c1ccccn1)[N+](=O)[O-]` (stereo not drawn), the growth inhibition is -11.4% in test [1]; 1.55% in test [2]; -7.1% in test [3]; -21.1% in test [4]; -10.7% in test [5]; -3.4% in test [6].
Regarding `NC(=O)CS`, the growth inhibition was -14.3% in test [1]; -17.2% in test [2]; -21.8% in test [3]; -11.7% in test [4]; -14.1% in test [5]; -22.1% in test [6].
With `CC1COC(C)(C2CC2)O1` (stereo not drawn), the growth inhibition in test [1] was 6.6%; in test [2], 9.95%; in test [3], -24.4%; in test [4], -13.7%; in test [5], 7.45%; in test [6], 6.5%.
Turning to `O=C(O)CNC(=O)OCc1ccccc1`, the growth inhibition in test [1] was -35.9%; in test [2], -16.4%; in test [3], -35.5%; in test [4], -45.8%; in test [5], 1.55%; in test [6], -19.4%.
On to `Cc1ccc(/C(O)=C/c2nc3ccccc3oc2=O)cc1`, for which the growth inhibition in test [1] is 20.2%; in test [2], 35.4%; in test [3], -7.5%; in test [4], -18.7%; in test [5], 25.9%; in test [6], 0.85%.
`CC(C(OC(=O)C1c2ccccc2-c2ccccc21)c1ccccc1)N(C)C` (stereo not drawn): the growth inhibition in test [1] was 99.5% (active); in test [2], 75.8% (active); in test [3], 99.5% (active); in test [4], 91.4% (active); in test [5] it was 99.4% (active); in test [6] it was 99.2% (active).
On to `CCOC(=O)CNc1c(OCc2ccccc2)c(=O)c1=O`, for which the growth inhibition in test [1] is -8.05%; in test [2], -10.8%; in test [3], -18.1%; in test [4], -3.65%; in test [5], -16.2%; in test [6], 5.8%.
As for `Cc1nc(-c2ccccc2)ncc1C(O)CN1CCOCC1` (stereo not drawn), the growth inhibition is 12.8% in test [1]; 11.2% in test [2]; 17.4% in test [3]; 13.7% in test [4]; -23% in test [5]; 6.95% in test [6].
Regarding `CCC(S)(C(N)=O)c1ccccc1` (stereo not drawn), the growth inhibition was 3% in test [1]; -10.4% in test [2]; -7.55% in test [3]; -26.8% in test [4]; -4.8% in test [5]; -18.2% in test [6].
Regarding `COC(=O)CN(C(=O)c1ccc(OC(C)=O)cc1)c1ccccc1`, the growth inhibition is 4.25% in test [1]; 23.3% in test [2]; -6.7% in test [3]; 9.1% in test [4]; 3.45% in test [5]; -28.1% in test [6].
Take `NC(=S)NNC(=O)C(Cc1ccccc1)NC(=O)OCc1ccccc1` (stereo not drawn): the growth inhibition was 1.75% in test [1]; 17.7% in test [2]; 22.9% in test [3]; -7.6% in test [4]; 15.7% in test [5]; 11.4% in test [6].
As to `CC(C)(C)OC1COCCO1` (stereo not drawn), the growth inhibition was 12.1% in test [1]; -5.35% in test [2]; 8.35% in test [3]; 1.3% in test [4]; 8% in test [5]; 13.8% in test [6].
`CCN1CSC(=S)N(Cc2ccccc2)C1`: the growth inhibition is 16.9% in test [1]; 6.3% in test [2]; 50.3% in test [3]; 4.55% in test [4]; 28.2% in test [5]; 32.6% in test [6].
Take `O=C(O)CCCC/C=C/CCCCCCC1C=CCC1` (stereo not drawn): the growth inhibition is -23.4% in test [1]; -35.9% in test [2]; 9.8% in test [3]; 0.7% in test [4]; -3.65% in test [5]; 1.65% in test [6].
As for `Nc1ccc(S(=O)(=O)NC(=O)c2ccccc2)cc1`, the growth inhibition in test [1] is 12.8%; in test [2], -7%; in test [3], 10.1%; in test [4] it was -26.9%; in test [5] it was -3%; in test [6] it was 0.2%.
Take `O=C(CNc1ccccn1)Nn1cnc2ccc(S(=O)(=O)Nc3ccccn3)cc2c1=O`: the growth inhibition was 32.2% in test [1]; 28% in test [2]; 39.4% in test [3]; -1.1% in test [4]; 25.6% in test [5]; 22.6% in test [6].
On to `CCCCCCCCCCCCCCCC(=O)ON1C(=S)NC(C)(c2ccccc2)C1=S` (stereo not drawn), for which the growth inhibition in test [1] was -0.65%; in test [2], 5.45%; in test [3], 9.15%; in test [4], -4.05%; in test [5], 13.4%; in test [6], -17.6%.
As to `C[N+](C)(CCNc1ccc(NCC[N+](C)(C)Cc2ccc([N+](=O)[O-])cc2)c2c1C(=O)c1c(O)ccc(O)c1C2=O)Cc1ccc([N+](=O)[O-])cc1`, the growth inhibition is 72.2% (active) in test [1]; 84.6% (active) in test [2]; 77.9% (active) in test [3]; 78.1% (active) in test [4]; 76.7% (active) in test [5]; 76.8% (active) in test [6].
Turning to `NC(Cc1ccc(B(O)O)cc1)C(=O)O` (stereo not drawn), the growth inhibition in test [1] was -26.1%; in test [2], -53.6%; in test [3], -29.5%; in test [4] it was -7.4%; in test [5] it was 7.75%; in test [6], -4.05%.
Regarding `CCOC(=O)CCCN(c1ccc(OC)c(OC)c1)S(=O)(=O)c1ccc(C)cc1`, the growth inhibition in test [1] was 32.1%; in test [2], 12.7%; in test [3] it was 43%; in test [4], 18.8%; in test [5], 16.4%; in test [6] it was 34.2%.
For `CCCCCCC(C)N1C(=O)c2ccccc2C1=O` (stereo not drawn), the growth inhibition in test [1] is 6.25%; in test [2], 6.75%; in test [3] it was 4.75%; in test [4], -39.1%; in test [5] it was 0.7%; in test [6] it was -8.4%.
For the compound `COC(=O)c1ccc(Cc2ccc(C(=O)OC)o2)o1`, the growth inhibition in test [1] was -9.05%; in test [2] it was 9.2%; in test [3], -5.25%; in test [4], -25.4%; in test [5], -8.35%; in test [6] it was -13.8%.
Consider `CC(=O)CCC(=O)CCC(C)=O`, for which the growth inhibition is -0.05% in test [1]; 30.4% in test [2]; 6.05% in test [3]; -1.85% in test [4]; 29.1% in test [5]; -2.7% in test [6].
Regarding `O=C1CC2CCC(C1)S2=O` (stereo not drawn), the growth inhibition was 19.6% in test [1]; -10.5% in test [2]; 17.5% in test [3]; 23% in test [4]; 12.8% in test [5]; 18.5% in test [6].
`O=[N+]([O-])c1ccccc1N=C=S`: the growth inhibition was 9.5% in test [1]; -10.3% in test [2]; -4.05% in test [3]; -36% in test [4]; -9.85% in test [5]; -17.7% in test [6].
On to `Cc1ccc(C(=O)C(O)c2ccc(C)cc2)cc1` (stereo not drawn), for which the growth inhibition in test [1] is 35.6%; in test [2], -34.6%; in test [3], 4.95%; in test [4], -24.1%; in test [5], 0.55%; in test [6], -7.05%.
As for `CCc1cc(Cc2cc(Cl)c(NC(=O)C(=O)C3NC(=O)NC3=O)c(CC)c2)cc(Cl)c1NC(=O)C(=O)C1NC(=O)NC1=O` (stereo not drawn), the growth inhibition in test [1] was 6.5%; in test [2], 5.2%; in test [3], 4.25%; in test [4] it was 15.9%; in test [5], 2.8%; in test [6], 8.65%.
